Among all 5,500 compounds or so, about 2,000 (36%) were called active. Roughly 18% stayed inconclusive and do not appear here. The list shows a part of the results. A number with no mark means an inactive call. No stated cut-off is given here; in the data, active means normalized growth mostly below about 0.91 (no sharp cut-off); inconclusive means no clear call, values can overlap the other calls; inactive means mostly above about 0.92.

This assay in a line: chemical genetic growth profiling, strain panel (AID 1159580).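 Further: tested at 20 µM; growth read once vehicle control cultures reached saturation at 30 °C; 1 = growth at the plate median or of vehicle wells.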 The note with it: growth OD.
[1] abbreviates: S. cerevisiae deletion strains, locus YAL013W, strain DEP1, stronger effect = lower value.
Setting [2] is: S. cerevisiae deletion strains, locus YBR229C, strain ROT2, stronger effect = lower value.
Setting [3] is: S. cerevisiae deletion strains, locus YDL101C, strain DUN1, stronger effect = lower value.
Where [4] appears, read: S. cerevisiae deletion strains, locus YDR150W, strain NUM1, stronger effect = lower value.
The mark [5] stands for this setting: S. cerevisiae deletion strains, locus YEL061C, strain CIN8, stronger effect = lower value.
Where [6] appears, read: S. cerevisiae deletion strains, locus YGR078C, strain PAC10, stronger effect = lower value.
Where [7] appears, read: S. cerevisiae deletion strains, locus YHR030C, strain SLT2, stronger effect = lower value.
Setting [8] is: S. cerevisiae deletion strains, locus YHR087W, strain rtc3, stronger effect = lower value.
[9] abbreviates: S. cerevisiae deletion strains, locus YJL187C, strain SWE1, stronger effect = lower value.
Where [10] appears, read: S. cerevisiae deletion strains, locus YJR043C, strain POL32, stronger effect = lower value.
[11] abbreviates: S. cerevisiae deletion strains, locus YJR075W, strain HOC1, stronger effect = lower value.
[12] abbreviates: S. cerevisiae deletion strains, locus YLR039C, strain RIC1, stronger effect = lower value.
[13] abbreviates: S. cerevisiae deletion strains, locus YLR058C, strain SHM2 (second series), stronger effect = lower value.
Where [14] appears, read: S. cerevisiae deletion strains, locus YLR085C, strain ARP6, stronger effect = lower value.
The mark [15] stands for this setting: S. cerevisiae deletion strains, locus YLR262C, strain YPT6, stronger effect = lower value.
[16] abbreviates: S. cerevisiae deletion strains, locus YML094W, strain GIM5, stronger effect = lower value.
[17] abbreviates: S. cerevisiae deletion strains, locus YMR219W, strain ESC1, stronger effect = lower value.
Where [18] appears, read: S. cerevisiae deletion strains, locus YMR263W, strain SAP30, stronger effect = lower value.
[19] abbreviates: S. cerevisiae deletion strains, locus YMR307W, strain GAS1, stronger effect = lower value.
The mark [20] stands for this setting: S. cerevisiae deletion strains, locus YNL153C, strain GIM3, stronger effect = lower value.
Where [21] appears, read: S. cerevisiae deletion strains, locus YNL298W, strain CLA4 (second series), stronger effect = lower value.
Where [22] appears, read: S. cerevisiae deletion strains, locus YNL322C, strain KRE1, stronger effect = lower value.
The mark [23] stands for this setting: S. cerevisiae deletion strains, locus YNR030W, strain Alg12, stronger effect = lower value.
Setting [24] is: S. cerevisiae deletion strains, locus YPL055C, strain LGE1, stronger effect = lower value.
Setting [25] is: S. cerevisiae deletion strains, locus YPL241C, strain CIN2, stronger effect = lower value.
[26] abbreviates: S. cerevisiae deletion strains, locus YPR135W, strain CTF4, stronger effect = lower value.
The mark [27] stands for this setting: S. cerevisiae strains, strain wild type, stronger effect = lower value.

As for `COc1cccc(Nc2nc3ccccc3s2)c1`, the normalized growth is 0.728 (active) under setting [1]; 0.709 (active) under setting [2]; 0.724 (active) under setting [3]; 0.877 under setting [4]; 0.533 (active) under setting [5]; 0.827 (active) under setting [6]. Also, the normalized growth was 0.112 (active) under setting [7]; 0.688 (active) under setting [8]; 0.682 (active) under setting [9]; 0.856 (active) under setting [10]; 0.711 (active) under setting [11]; 0.163 (active) under setting [12]. In addition, the normalized growth reads like this: under setting [13], 0.914 (active); under setting [14], 0.138 (active); under setting [15], 0.187 (active); under setting [16], 0.66 (active); under setting [17], 0.804 (active); under setting [18], 0.795 (active). Also, the normalized growth under setting [19] is 0.208 (active); the normalized growth under setting [20] is 0.799 (active); the normalized growth under setting [21] was 0.421 (active); the normalized growth under setting [22] was 0.943 (active); the normalized growth under setting [23] is 0.575 (active); the normalized growth under setting [24] is 0.548 (active). Besides, the normalized growth is, setting by setting: under setting [25], 0.485 (active); under setting [26], 0.264 (active); under setting [27], 0.598 (active).
In the case of `COc1cccc(NC(N)=S)c1`, the normalized growth under setting [1] was 1.02; the normalized growth under setting [2] was 1.01; the normalized growth under setting [3] was 1.02; the normalized growth under setting [4] was 0.992; the normalized growth under setting [5] is 1.01; the normalized growth under setting [6] was 1.01. In addition, the normalized growth runs as follows: (S. cerevisiae deletion strains, locus YGR229C, strain SMI1, stronger effect = lower value) 0.993; under setting [7], 1.08; under setting [8], 0.997; under setting [9], 1.01; under setting [10], 1.01; under setting [11], 0.991. The normalized growth reads like this: (S. cerevisiae deletion strains, locus YKL190W, strain CNB1, stronger effect = lower value) 0.985; under setting [12], 1.03; under setting [13], 1.03; under setting [14], 1.02; under setting [15], 1.05; under setting [16], 1. Besides, the normalized growth was 1.01 under setting [17]; 1.01 under setting [18]; 0.998 under setting [20]; 1.03 under setting [21]; 0.995 under setting [22]; 1.01 under setting [23]. Moreover, the normalized growth by setting is: (S. cerevisiae deletion strains, locus YOL006C, strain TOP1, stronger effect = lower value) 1.05; under setting [24], 0.984; under setting [25], 0.964; under setting [26], 1.12; under setting [27], 0.993.
With `c1cc(CN2CCCCC2)cc(OCCCNc2nc3ccccc3s2)c1`, the normalized growth under setting [1] was 1; the normalized growth (S. cerevisiae deletion strains, locus YAL040C, strain CLN3, stronger effect = lower value) is 0.908; the normalized growth (S. cerevisiae deletion strains, locus YCL061C, strain MRC1 (second series), stronger effect = lower value) is 1.01; the normalized growth under setting [4] was 1.02; the normalized growth (S. cerevisiae deletion strains, locus YDR363W, strain ESC2, stronger effect = lower value) is 0.997; the normalized growth (S. cerevisiae deletion strains, locus YER002W, strain NOP16, stronger effect = lower value) was 0.936. Further, the normalized growth reads like this: under setting [18], 1.01; under setting [19], 1.01; (S. cerevisiae deletion strains, locus YNL197C, strain WHI3, stronger effect = lower value) 1.04; (S. cerevisiae deletion strains, locus YNL224C, strain SQS1, stronger effect = lower value) 1.06; under setting [22], 0.992; (S. cerevisiae deletion strains, locus YOR083W, strain WHI5 (second series), stronger effect = lower value) 1.03.
